Experiment: probe aLAP1 signal on lysate-treated microarray – cell lysate, small-molecule microarray, COS7 lysate, primary screen (AID 1124);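 also: lysate comes from COS7 cells expressing LAP1 and is applied at 0.3 µg/mL; score merges spot fluorescence near 667 nm with signal-to-noise over triplicate slides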
Settings: probe aLAP1, fluorescence, higher = more signal

Question: Which composite z-score does the source give for `Cc1ccc(S[C@]2(C(=O)NCCCN(C)C)CC(=O)N(C3CCCCC3)[C@@H]2c2ccc(CO)cc2I)cc1` here?
Answer: Its composite z-score is 0.379.

Question: With `O=C1C2C=CC(C(O)C#Cc3ccccc3)N(Nc3ccccc3)C2C(=O)N1c1ccccc1` (stereo not given) as the molecule, how does the composite z-score read?
Answer: Its composite z-score is 0.435.

Question: For `O=C1NC(=O)C2C1C=CC(C(O)C=Cc1ccc([N+](=O)[O-])cc1)N2Nc1ccccn1` (stereo not given), which composite z-score is on record?
Answer: The composite z-score was 1.07.

Question: Which composite z-score does the source give for `Cc1ccc(S(=O)(=O)N[C@H]2COC(=O)CC=C[C@H](C)COC(=O)N[C@@H](C)C(=O)CC=C[C@@H]2C)cc1` here?
Answer: The composite z-score was -0.314.

Question: Which composite z-score does the source give for `Cc1ccc(N2C(=O)c3ccccc3[C@](C)(C(=O)NCC(C)C)[C@@H]2c2ccc(CO)cc2)nc1` here?
Answer: Its composite z-score is -0.115.

Question: For `O=C1C2C=CC(C(O)c3ccccc3)N(n3cnnc3)C2C(=O)N1Cc1ccccc1` (stereo not given), which composite z-score is on record?
Answer: Its composite z-score is -0.333.

Question: Which composite z-score does the source give for `COc1cc([C@@H]2N[C@H](C(=O)O)Cc3c2[nH]c2ccccc32)cc(OC)c1OC` here?
Answer: Its composite z-score is 0.238.

Question: For `C=CCNC(=O)[C@H]1[C@@H]2C(=O)O[C@@H](c3ccccc3)[C@@H](c3ccccc3)N2[C@@H](c2ccc(O)cc2)[C@]12C(=O)Nc1ccc(C#CCNC(N)=O)cc12`, which composite z-score is on record?
Answer: Its composite z-score is 0.0128.

Question: With `CCC#CCN(Cc1ccccc1Br)[C@H](/C=C/c1ccccc1)[C@@H](O)Cc1ccccc1` as the molecule, how does the composite z-score read?
Answer: The composite z-score was 0.162.

Question: For `CCCC=C(CCC)[C@@H](NC(=O)c1ccccc1)c1ccccc1`, which composite z-score is on record?
Answer: Its composite z-score is 0.139.

Question: Which composite z-score does the source give for `CO[C@H]1O[C@H](CO)[C@@H](OC(=O)CCc2ccccc2)[C@@H]2OC(=O)[C@H](Cc3cccc(Br)c3)C/C=C/C[C@@H](Cc3cccc(Br)c3)C(=O)O[C@@H]12` here?
Answer: The composite z-score was 0.0054.

Question: Which composite z-score does the source give for `C=CCC(OC(C)=O)[C@@H]1[C@@H](N(Cc2cccc3ccccc23)C(=O)c2ccc(C)cc2)c2cc(OCCCO)ccc2N1C(=O)c1ccc(-c2ccccc2)cc1` (stereo not given in full) here?
Answer: Its composite z-score is -0.105.

Question: Which composite z-score does the source give for `Cc1ccc(N2C(=O)c3ccccc3[C@](C)(C(=O)O)[C@@H]2c2ccc(CO)cc2)nc1` here?
Answer: The composite z-score was 0.067.

Question: For `C[C@@H]1CC[C@H]2C(=O)N3[C@@H](CC[C@@H](C)[C@@H]3c3cccc(N4CCOCC4)c3)C(=O)N2[C@H]1c1cccc(N2CCOCC2)c1`, which composite z-score is on record?
Answer: Its composite z-score is 0.581.

Question: For `Cc1ccc(S[C@]2(C(=O)NCCN3CCOCC3)CC(=O)N(C3Cc4ccccc4C3)[C@@H]2c2ccc(CO)cc2I)cc1`, which composite z-score is on record?
Answer: Its composite z-score is 0.39.

Question: With `N#Cc1ccc(NN2C(C(O)c3ccc(I)cc3)C=CC3C(=O)N(c4ccccc4)C(=O)C32)cc1` (stereo not given) as the molecule, how does the composite z-score read?
Answer: Its composite z-score is -0.809.

Question: Which composite z-score does the source give for `CCOC(=O)[C@H]1C/C=C/C[C@H](C(=O)OCC)C(=O)O[C@H]2[C@@H](OC)O[C@H](CO)[C@@H](OC(=O)Nc3ccc(Br)cc3)[C@@H]2OC1=O` here?
Answer: The composite z-score was 0.704.

Question: Which composite z-score does the source give for `C[C@@H]1C=CCC(=O)OC[C@H]2O[C@@H](C=C[C@@H]2O)[C@H](C)C=CCC(=O)OC[C@H]2O[C@H]1C=C[C@@H]2O` here?
Answer: Its composite z-score is -0.725.

Question: Which composite z-score does the source give for `CO[C@@H]1COC(=O)[C@H](C)NC(=O)CC=C[C@@H](C)[C@H](NS(=O)(=O)c2ccc(C)cc2)COC(=O)CC=C[C@@H]1C` here?
Answer: The composite z-score was -0.319.

Question: Which composite z-score does the source give for `C=C(CCCC)/C(=C/C[C@@H](OC(=O)c1ccncc1)c1cccc(OCCO)c1)c1cc(C(=O)OC)ccc1OC` here?
Answer: Its composite z-score is 1.05.

Question: With `[N-]=[N+]=NCc1ccccc1C[C@]1(C(N)=O)N=C(c2ccc(OCCCO)cc2)O[C@H]1c1ccccc1CN=[N+]=[N-]` as the molecule, how does the composite z-score read?
Answer: The composite z-score was 0.641.

Question: Which composite z-score does the source give for `CCCCO[C@H]1C[C@H]2C(Br)=C[C@@]1(CO)C(=O)[C@]21CO1` here?
Answer: The composite z-score was -0.139.

Question: With `CC(C)N1CC=CC23O[C@@H]4/C=C\CCCOC(=O)C4[C@H]2C(=O)N(CCCCCO)[C@@H]3C1=O` (stereo not given in full) as the molecule, how does the composite z-score read?
Answer: Its composite z-score is 0.64.

Question: With `CO[C@@H]1COC(=O)[C@H](C)NC(=O)CC=C[C@@H](C)[C@H](OC)COC(=O)[C@H](C)NC(=O)CC=C[C@H]1C` as the molecule, how does the composite z-score read?
Answer: The composite z-score was 0.0381.

Question: With `CCOC(=O)C[C@H]1[C@H](OC(=O)Cc2ccc3c(c2)OCO3)[C@@H](NC(=O)c2ccc3ccccc3c2)c2cc(OCCCO)ccc2N1C(=O)Cc1ccc(OC)cc1` as the molecule, how does the composite z-score read?
Answer: Its composite z-score is -0.333.

Question: Which composite z-score does the source give for `CCCN1C(=O)[C@@]2(CCS(=O)(=O)c3ccccc3)N=C(c3ccc(OCCCO)cc3)O[C@H]2c2ccccc21` here?
Answer: The composite z-score was 0.163.

Question: For `CCCC[C@@H]1C[C@H]1[C@@H](NC(=O)c1cccs1)c1ccc(Cl)cc1`, which composite z-score is on record?
Answer: The composite z-score was -0.0875.

Question: Which composite z-score does the source give for `C[C@H]1COC(=O)[C@@H]2CCCN2C(=O)[C@@H](C)COC(=O)[C@@H]2CCCN2C1=O` here?
Answer: The composite z-score was -0.111.

Question: Which composite z-score does the source give for `[N-]=[N+]=NCc1ccccc1C[C@@]1(C(=O)O)N=C(c2ccc(OCCCO)cc2)O[C@@H]1c1ccccc1N=[N+]=[N-]` here?
Answer: Its composite z-score is 0.497.

Question: Which composite z-score does the source give for `O=C1C2C=CC(C(O)C(c3ccccc3)c3ccccc3)N(Nc3ccc([N+](=O)[O-])cc3)C2C(=O)N1c1ccccc1` (stereo not given) here?
Answer: Its composite z-score is 0.953.
